# Many of the other results were omitted from the sample, so hits are more common in it than they were.
# PTAP TSG101 blk = blocks PTAP/TSG101 interaction to inhibit HIV-1 budding; Potency, µM (titrated, usually from 115 µM), without a hit: top-dose activity change, negative = inhibition, usual class: inhibitors; Q99816; 340,000 tested, under 10 active; Fluorescence polarization, FITC-PTAP peptide / Tsg101 binding; active = well fitted inhibition curve with a large enough effect in the main read-out, with a control signal flat, not every such curve was filed as active; inconclusive = small, poorly fitted or top-dose-only effect, or effect the other way, or a change in a side signal; inactive = no such curve, though single readings can be large or run the other way; note: % of control where 0% means no effect
# Target sequence (Q99816 whole entry, looked up): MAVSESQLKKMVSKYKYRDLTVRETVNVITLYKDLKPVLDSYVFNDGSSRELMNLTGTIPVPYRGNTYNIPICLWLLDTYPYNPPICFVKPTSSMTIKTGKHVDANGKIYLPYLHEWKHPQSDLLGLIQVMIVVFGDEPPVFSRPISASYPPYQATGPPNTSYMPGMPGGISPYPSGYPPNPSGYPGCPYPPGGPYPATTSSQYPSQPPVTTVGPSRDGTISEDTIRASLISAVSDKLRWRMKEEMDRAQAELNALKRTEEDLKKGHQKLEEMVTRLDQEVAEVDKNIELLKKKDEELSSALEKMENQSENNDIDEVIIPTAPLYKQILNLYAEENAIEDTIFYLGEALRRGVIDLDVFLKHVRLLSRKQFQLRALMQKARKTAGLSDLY
#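 Steps: Tsg101 binding domain dispensed (10 uM final), compounds pinned in DMSO, FITC-labeled PTAP-motif peptide added (50 nM final); after 20 min binding at room temperature, polarization measured.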
# Epigenetic reg = regulators of epigenetic silencing causing reporter derepression in mouse cells. hit rate 0.2% among 280,000. AID 1865. murine LDR cells, GFP reporter derepression, 30 h. Potency, µM (top dose mostly 53.9 µM), for inactives: top-dose GFP activation, most hits filed as activators; note: % of control where 0% means no effect; nearly all actives have a fitted effect of over 60% in size
#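 Murine LDR cells bearing a silenced CMV-driven GFP reporter were exposed to compound for 30 h at 37 C. After PBS washes, GFP-positive cells (20-120 um objects) counted by laser-scanning microplate cytometry.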
# Anesthetic bind = candidate novel general anesthetic via apoferritin binding | P02791 | apoferritin/1-aminoanthracene competitive binding, fluorescence | Potency, µM (titrated, usually from 77.5 µM), without a hit: at the highest dose activity change, negative = displacement, most hits filed as inhibitors | hit rate 0.074% among 350,000 | AID 485281; note: % is set by controls: 0 for no effect and ±100 for the full control effect; nearly all actives have a fitted effect of over 20% in size
# Target sequence (P02791 2-175 limits assumed): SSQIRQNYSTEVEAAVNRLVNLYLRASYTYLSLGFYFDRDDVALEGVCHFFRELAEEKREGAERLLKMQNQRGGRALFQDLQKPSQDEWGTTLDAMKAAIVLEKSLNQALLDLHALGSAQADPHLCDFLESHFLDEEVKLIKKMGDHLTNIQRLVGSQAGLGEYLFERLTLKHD
#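 In PBS, apoferritin at 10 uM is loaded with 1-AMA from a 50% saturated solution. After 10 min of compound exposure at ambient temperature, reduced 535 nm fluorescence indicates probe displacement.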
# HTT aggregate = inhibitors of mutant huntingtin aggregate formation in PC12 cells | Potency, µM (doses to about 46.1 µM), for the others: at the top dose activity change, negative = inhibition, usual class: inhibitors | PC12 HttQ103-GFP aggregates, Acumen cytometry, 40 h | hit rate 1.1% among 220,000; note: % is set by controls: 0 for no effect and ±100 for the full control effect; nearly all actives have a fitted effect of over 60% in size
#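 Quantitative HTS on tebufenozide-induced (100 nM) PC12 cells stably expressing polyQ103 Huntingtin exon 1–GFP. Reduction of bright GFP aggregates, detected by laser scanning cytometry after lysis, identified actives across the titration.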
# HTT ATP protect = protects HTT-Q103 PC12 cells, measured by ATP; PC12 HTT-Q103 induced, cytoprotection, ATP luminescence, 40 h; Potency, µM (series often up to 56.4 µM), without a hit: cytoprotection (ATP increase), usual class: activators; hit rate 0.14% among 230,000; note: % of control where 0% means no effect; nearly all actives have a fitted effect of over 45% in size
#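 Huntington model: PC12 line, ecdysone-inducible HTTQ103 exon1–GFP, tebufenozide 100 nM. Test articles in a dose series. Endpoint luminescence from cellular ATP.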
# PINK1 expr mod = changes PINK1 expression. PINK1 immunofluorescence, high-content cytometry, 24 h. Potency, µM (top dose mostly 76.6 µM), for the others: top-dose activation (PINK1 increase), most hits filed as activators. hit rate 0.2% among 410,000. AID 624263; active = well fitted activation curve with a large enough effect; inconclusive = small, poorly fitted or top-dose-only effect; cell line not stated here; note: % of control where 0% means no effect; nearly all actives have a fitted effect of over 65% in size
#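 A stable cell line was treated with compounds at 5 concentrations for 24 hours, with CCCP as control. PINK1 levels and mitochondrial localization were measured by immunofluorescence with mitochondrial, cell and nuclear markers after fixation, read by laser-scanning cytometry.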
# * marks the source's active call; other numbers are inactive results; ? = inconclusive; · = not tested or not shown; ! = not active in a repeat; [ ] = another dose, or the depositor's remark. Unless noted, calls come from the whole dose curve; as a rule, active = well fitted curve in the direction sought with a large enough effect; inconclusive = small, poorly fitted or top-dose-only effect, or another doubt; inactive = no such curve, though single readings can be large; an effect the other way counts as inactive or inconclusive. Potency is the fitted concentration of half-maximal effect.
SMILES,PTAP TSG101 blk,Epigenetic reg,Anesthetic bind,HTT aggregate,HTT ATP protect,PINK1 expr mod
COC(=O)CN(C)C(=O)CC1C(=O)NCCN1CC(C)(C)C (centres undefined),-3.0%,1.0%,-1.8%,?,1.12µM*,-0.6%
COc1ccc(OCC(O)Cn2c(=N)n(Cc3ccccc3)c3ccccc32)cc1 (centres undefined),-1.2%,0.0%,-0.4%,-28.9%,11.9%[10 µM],27.9%[38.3 µM]
COc1cc(=O)n2c(c1C(=O)NCc1ccco1)CCN(Cc1cccc(C(F)(F)F)c1)CC2,·,·,·,·,·,1.5%
COc1ccc(-c2cc(CCCC(=O)NCCc3ccccc3)no2)cc1,0.2%,-1.2%,-7.6%,-6.1%[9.22 µM],-23.6%[10 µM],-0.2%
CCCC(=O)OCCNc1cc(Sc2nccn2C)c2nonc2c1[N+](=O)[O-],1.1%,-1.8%,-16.1%,11.2µM*,-26.1%[10 µM],1.4%
Cc1nc2sccc2c(=O)n1N,-1.7%,1.7%,1.0%,-21.8%,3.55µM*,-0.6%
COC(=O)c1cc(CNC(=O)c2ccccc2OC)cc(NC(=O)c2ccccc2F)c1,·,·,·,·,·,-0.4%
OC1(c2ccc3c(c2)CN(Cc2nccs2)CCO3)CCN(c2ccccc2F)CC1,·,·,·,·,·,-0.3%
CC1(C)CC(NCCN2CCN(C3=CC(=C(C#N)C#N)CC(C)(C)C3)CC2)=CC(=C(C#N)C#N)C1,-0.2%,-0.3%,-5.0%,-10.8%,-46.0%,-0.1%
O=c1cc(C(F)(F)F)[nH]c2c(C(F)(F)F)cccc12,-4.1%,12.4%,2.6%,20µM*,·,?
COCc1ccc(CN2CCOc3c(cc(-c4ccc(SC)cc4)cc3OC)C2)o1,·,·,·,·,·,-0.4%
Cc1ccc(S(=O)(=O)C2C(=O)N(C)C3(C)CC2c2ccccc2O3)cc1C (centres undefined),-2.0%,-0.9%,-5.8%,?,3.98µM*,2.0%
CCc1ccc(NC(=O)CSc2nc3ccccc3c(=O)n2CCCN2CCC(C)CC2)cc1,-0.6%,-1.1%,-7.7%,22.4µM*,-78.2%,-3.6%
C[n+]1c2n(c3ccccc31)N=C(c1ccc(-c3ccccc3)cc1)CS2,-2.7%,2.4%,?,?,-51.8%[10 µM],12.6µM*
Oc1ccccc1CNc1cnc2ccccc2c1,-3.1%,-1.0%,-5.0%,35.5µM*,13.7%[10 µM],?
CCN(C(=O)c1c(-c2ccccc2Cl)noc1C)C1CCCCC1,-1.0%,·,3.9%,·,·,1.2%
Cc1ccc(CN2CCOc3ccc(CN4CCC(Oc5cccnc5)CC4)cc3C2)o1,·,·,·,·,·,-0.9%
CCOC(=O)c1sc(NC(=O)CSc2nc3c(cc2C#N)CCCCC3)c(C#N)c1C,6.5%,-1.1%,-15.0%,5.62µM*,-24.6%,1.0%
Cc1ccc2nc(Cl)c3nnnn3c2c1,-2.4%,0.1%,-2.9%,3.55µM*,-97.5%[10 µM],-0.8%
COc1cc(-c2cc(C)c3c(OC)ccc(OC)c3n2)cc2c1OCCN(Cc1cn(C)nc1C)C2,·,·,·,·,·,-1.3%
O=C(COc1ccccc1C(=O)Nc1ccccc1)Nc1ccc2ccccc2c1,·,·,·,·,·,8.6%
CCN(CC)S(=O)(=O)c1ccc(NC(=O)c2ccc(Sc3nncn3C)c([N+](=O)[O-])c2)cc1,-0.2%,7.4%,-16.5%,27.5%,-1.4%[1.9 µM],-0.2%
CCCCCCc1cc2cc(C(=O)Nc3ccccc3)c(=O)oc2cc1O,-0.7%,1.5%,8.7%,2.24µM*,-39.0%[10 µM],?
CCOC(=O)c1c(NC(=O)CSc2nc3cc(Cl)ccc3c(=O)n2Cc2ccco2)sc(C(=O)N(C)C)c1C,1.3%,-0.9%,-4.3%,7.08µM*,-30.5%[10 µM],11.5%
CCC1CN(CC(=O)NCc2cc(C)n(C)n2)Cc2cc(OC)ccc2O1 (centres undefined),·,·,·,·,·,-1.1%
COc1ccc(C(=O)CSc2nc(SC)ns2)cc1OC,-8.4%,-0.7%,-15.2%,-23.9%,-2.6%[0.074 µM],16.8%
Cc1cc[n+](C2=C([O-])c3ccccc3C(=O)/C2=N\S(=O)(=O)c2cccs2)cc1C,-3.4%,0.0%,1.8%,10µM*,-1.7%[10 µM],-2.0%
COc1ccc(S(=O)(=O)Nc2cccc(S(=O)(=O)N3CCCCCC3)c2)cc1,-1.6%,-1.0%,-2.2%,26.9%,17.8%[10 µM],-1.6%
COc1cc(/C=C(\CC(=O)O)c2nc3ccccc3s2)ccc1OCC(=O)Nc1ccccc1F,-1.9%,·,·,·,·,1.2%

# Compound activity from PubChem BioAssay.
